Data: the antibiotic and cytotoxicity screens of Wong et al. (2023)
About 3,300 (8.5%) of roughly 39,000 compounds were called active. The list comes from a sample in which actives are over-represented; it also holds similar structures and randomly drawn compounds.

What follows are compounds tested on HepG2 (assay: cytotoxicity call (relative viability < 0.9)). Conditions: 10 µM.
In the case of `Cc1noc(C)c1S(=O)(=O)Nc1cccc2c1O[C@@H](CN(C)S(=O)(=O)c1ccc(F)cc1)[C@@H](C)CN([C@H](C)CO)C2=O`, the cytotoxicity call is reported as “inactive”.
With `C[C@@H]1CCCCO[C@H](CN(C)S(=O)(=O)c2cccs2)[C@@H](C)CN([C@H](C)CO)C(=O)c2cc(NC(=O)Nc3ccccc3)ccc2O1` the cytotoxicity call was “inactive”.
With `CC(C)NC(=O)Nc1ccc2c(c1)C(=O)N(C)[C@@H]1CC[C@@H](CC(=O)NCc3ccc(F)cc3)O[C@@H]1CO2` the cytotoxicity call was “inactive”.
With `C[C@@H]1CCCCO[C@@H](CN(C)C(=O)Nc2cccc3ccccc23)[C@H](C)CN([C@@H](C)CO)C(=O)c2cc(NS(=O)(=O)c3ccc(Cl)cc3)ccc2O1` the cytotoxicity call was “inactive”.
In the case of `Cc1noc(C)c1S(=O)(=O)Nc1ccc2c(c1)C(=O)N([C@H](C)CO)C[C@H](C)[C@H](CN(C)Cc1ccc(C(F)(F)F)cc1)OCCCC[C@H](C)O2`, the cytotoxicity call is reported as “inactive”.
For `O=C(C[C@@H]1C[C@H]2c3cc(NS(=O)(=O)c4ccccc4)ccc3O[C@H]2[C@H](CO)O1)NCC(F)(F)F`, the cytotoxicity call was “inactive”.
For `C[C@@H]1CN([C@@H](C)CO)C(=O)CCCn2nncc2CO[C@@H]1CN(C)Cc1cccc2c1OCCCO2`, the cytotoxicity call was “inactive”.
In the case of `COc1ccc(CN(C)C[C@H]2OCCCC[C@@H](C)Oc3ccc(NC(=O)Nc4ccc(OC)cc4)cc3C(=O)N([C@@H](C)CO)C[C@@H]2C)cc1`, the cytotoxicity call is reported as “inactive”.
With `O=C(Nc1ccc2ccccc2c1)c1ccc(Cl)cc1Cl` the cytotoxicity call was “inactive”.
`C[C@H]1COC(=O)[C@@H](Cc2ccc(F)cc2)CCC=CC[C@@H](CC(=O)N[C@@H](CO)Cc2ccccc2)C(=O)N1` was tested, and the cytotoxicity call was “inactive”.
For `C[C@@H]1CN([C@H](C)CO)C(=O)c2c(c3ccccc3n2C)-c2ccccc2CO[C@@H]1CN(C)S(=O)(=O)c1ccc(Cl)cc1`, the cytotoxicity call was “inactive”.
With `C[C@@H]1CCCCO[C@H](CN(C)Cc2ccccc2)[C@@H](C)CN([C@@H](C)CO)C(=O)c2cc(NC(=O)Nc3ccc(F)cc3)ccc2O1` the cytotoxicity call was “inactive”.
With `C[C@H](CO)N1C[C@H](C)[C@@H](CN(C)CC2CCCCC2)OCCCC[C@H](C)Oc2ccc(NC(=O)c3ccncc3)cc2C1=O` the cytotoxicity call was “inactive”.
In the case of `C[C@H]1CN([C@@H](C)CO)S(=O)(=O)c2ccc(C#Cc3ccncc3)cc2O[C@H]1CN(C)S(=O)(=O)c1ccccc1`, the cytotoxicity call is reported as “active”.
For `COc1ccc(NC(=O)Nc2ccc3c(c2)C(=O)N([C@@H](C)CO)C[C@H](C)[C@H](CN(C)Cc2ccc(C(F)(F)F)cc2)OCCCC[C@H](C)O3)cc1`, the cytotoxicity call was “active”.
`O=C(C[C@@H]1CC[C@@H](NS(=O)(=O)c2ccccc2F)[C@@H](CO)O1)NCCCN1CCOCC1` was tested, and the cytotoxicity call was “inactive”.
For `C[C@H]1CN([C@@H](C)CO)C(=O)c2cc(NC(=O)Nc3ccccc3)ccc2O[C@H]1CN(C)Cc1ccc(C(=O)Nc2ccccc2N)cc1`, the cytotoxicity call was “inactive”.
In the case of `Cc1ccc(C(=O)N2c3ccccc3Sc3ccccc32)cc1`, the cytotoxicity call is reported as “inactive”.
